Screens: PubChem, The Scripps Research Institute Molecular Screening Center
Only some compounds are listed: those with a hit (about 4.2% of all), similar ones and a draw of the others.
ssDAF-12 act: S. stercoralis DAF-12 activation, primary screen. HEK293 ssDAF-12/GRIP1 lit1-tk-luc reporter, luminescence; % of 3 µM dafachronic acid response. activation, % at 6.8 µM. actives 1% (n = 370,000). AID 652126;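 active means activation above the mean over all tested compounds plus 3 SD, cut at about 0.9% in these data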;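 further: 0% = DMSO-only wells and 100% = 3 µM delta7-dafachronic acid wells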
hgDAF-12 ag: hgDAF-12 agonism, primary luciferase screen. HEK293 GAL4-hgDAF12 UAS-luciferase reporter, agonist luminescence; normalized to butyrate control. activation, % at 6.8 µM. actives 1.8% (n = 370,000). AID 687014;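 active means activation above a cutoff set at the mean of all screened compounds plus 3 SD, cut at about 10% in these data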;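 further: 0% = DMSO wells and 100% = sodium butyrate wells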
hcDAF-12 act: activators of H. contortus DAF-12 nuclear receptor | HEK293 hcDAF-12 lit1-tk-luc reporter, luminescence; 0% DMSO, 100% Δ7-dafachronic acid | activation, % at 6.8 µM | actives 1.4% (n = 370,000);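 active means activation above the mean of all tested compounds plus 3 SD, cut at about 5.5% in these data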;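 further: 100% = response to 3 µM Δ7-dafachronic acid high control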
DAX1 inh: blocks DAX1 repression of SF-1 activated StAR promoter | inhibition, % at 6.8 µM | HEK293T StAR-luciferase reporter, SF-1/DAX-1 repression relief | actives 1.1% (n = 370,000);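 active means inhibition above the mean over all tested compounds plus 3 SD, cut at about 3.6% in these data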;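 further: 0% = DAX-1 cells with DMSO and 100% = cells lacking DAX-1 with DMSO; higher inhibition means more luminescence from relief of DAX-1 repression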
SMARCA2 activ: activators of SMARCA2 function. actives 1% (n = 370,000). activation, % at 9.1 µM. MG213 cells, MMTV-luciferase reporter, dexamethasone, overnight; in the data active means activation above about 7.8%;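 further: 0% = vehicle wells and 100% = reference activator wells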
DAX1 conf: confirmation of human DAX1 (NR0B1) inhibitors; AID 652134; actives 87% (n = 2,400); shares compounds with DAX1 inh; HEK293T StAR-promoter luciferase reporter, SF-1/DAX-1 repression; inhibition, % at 6.8 µM;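 active means inhibition above the average of every tested compound plus 3 SD, cut at about 3.8% in these data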;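 further: 0% = DAX-1 cells with DMSO and 100% = no DAX-1 control cells with DMSO; active compounds raise luminescence by relieving repression of the StAR reporter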
Target sequence (P51843 whole entry, looked up): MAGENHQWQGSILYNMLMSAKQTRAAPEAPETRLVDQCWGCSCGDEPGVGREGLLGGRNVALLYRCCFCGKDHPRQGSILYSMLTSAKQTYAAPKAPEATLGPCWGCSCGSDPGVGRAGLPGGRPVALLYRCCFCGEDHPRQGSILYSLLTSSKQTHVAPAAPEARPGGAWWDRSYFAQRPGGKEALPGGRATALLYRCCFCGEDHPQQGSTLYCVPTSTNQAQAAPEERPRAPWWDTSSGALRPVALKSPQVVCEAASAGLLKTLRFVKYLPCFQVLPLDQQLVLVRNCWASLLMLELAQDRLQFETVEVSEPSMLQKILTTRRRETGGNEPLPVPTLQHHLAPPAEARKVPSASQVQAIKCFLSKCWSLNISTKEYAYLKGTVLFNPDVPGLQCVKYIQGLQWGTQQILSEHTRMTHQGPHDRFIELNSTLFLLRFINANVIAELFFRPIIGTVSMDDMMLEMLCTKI
SF1 mutant ctr: counter-screen for DAX1 inhibitors: nonselective inhibitors with SF-1 AF2 mutant. shares compounds with DAX1 inh. HEK293 StAR-luciferase, luminescence. inhibition, % at 6.8 µM. actives 78% (n = 2,400);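 active means inhibition above the mean of all tested compounds plus 3 SD, cut at about 3% in these data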;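 further: 0% = DAX-1 transfected cells with DMSO and 100% = cells without DAX-1 with DMSO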
An asterisk follows results filed as active.

Screening Cn1cnc2cc(NC(=O)c3ccc(Cl)cc3)ccc21 returned ssDAF-12 act 0, hgDAF-12 ag 12*, hcDAF-12 act 2, DAX1 inh 6.6*, SMARCA2 activ 5, DAX1 conf 14* and SF1 mutant ctr 6.4*.
Screening CCOc1cccc2cc(-c3csc(NC(=O)CCC(=O)NCCN4CCCCC4C)n3)c(=O)oc12 (stereo unspecified) returned ssDAF-12 act 1, hgDAF-12 ag 23*, hcDAF-12 act 5, DAX1 inh 6.5*, SMARCA2 activ 7.9*, DAX1 conf 14* and SF1 mutant ctr 7.0*.
For COC(=O)c1cc(C(C)c2c[nH]c3ccccc23)n2ccccc12 (stereo unspecified) the results were ssDAF-12 act -1, hgDAF-12 ag -4, hcDAF-12 act 4, DAX1 inh 3 and SMARCA2 activ 0.
Screening Fc1ccc(/C=N/N2CCOCC2)c(F)c1 returned ssDAF-12 act -1, hgDAF-12 ag -1, hcDAF-12 act -2, DAX1 inh 0 and SMARCA2 activ 1.
`COCCn1c(SCC(=O)N2CCCCC2)nc2c([nH]c3ccccc32)c1=O` gave ssDAF-12 act 1, hgDAF-12 ag 0, hcDAF-12 act 4, DAX1 inh 0 and SMARCA2 activ 1.
Cc1ccccc1OCC(=O)Nc1cccc(C(=O)O)c1 was read as ssDAF-12 act -1, hgDAF-12 ag 11*, hcDAF-12 act 3, DAX1 inh 5.0*, SMARCA2 activ 0, DAX1 conf 7.9* and SF1 mutant ctr 4.3*.
Screening CC(C)C(=O)Nc1ccc(-c2nc3cccnc3o2)cc1 returned ssDAF-12 act 0, hgDAF-12 ag 13*, hcDAF-12 act 5.9*, DAX1 inh 4.5*, SMARCA2 activ 6, DAX1 conf 12* and SF1 mutant ctr 4.1*.
For CN(/N=C/c1ccncc1)C1=NCCN1 the results were ssDAF-12 act -1, hgDAF-12 ag 0, hcDAF-12 act -1, DAX1 inh 0 and SMARCA2 activ -1.
For CCCCn1nnnc1C(c1ccccc1)N1CCN(c2ncccc2C(F)(F)F)CC1 (stereo unspecified) the results were ssDAF-12 act -1, hgDAF-12 ag -1, hcDAF-12 act -1, DAX1 inh -2 and SMARCA2 activ -7.
Cc1ccc2c(c1)COc1c3ccc(C(=O)NCCO)cc3nn1-2 was read as ssDAF-12 act 0, hgDAF-12 ag 7, hcDAF-12 act 2, DAX1 inh 1 and SMARCA2 activ 6.
For O=C(CSc1nnc(-c2ccncc2)o1)Nc1cc(F)ccc1F the results were ssDAF-12 act -1, hgDAF-12 ag 13*, hcDAF-12 act 3, DAX1 inh 4.9*, SMARCA2 activ 2, DAX1 conf 5.2* and SF1 mutant ctr 5.9*.
Screening O=C(c1ccc(Cl)cc1)c1cnc(-c2ccccc2)s1 returned ssDAF-12 act -1, hgDAF-12 ag 0, hcDAF-12 act 0, DAX1 inh 0 and SMARCA2 activ -1.
Screening Cc1cccc(NC(=O)c2cccnc2)c1C returned ssDAF-12 act -1, hgDAF-12 ag 0, hcDAF-12 act 0, DAX1 inh 0 and SMARCA2 activ 0.
For O=C(c1cc([N+](=O)[O-])ccc1N1CCOCC1)N1CCN(c2ccccc2)CC1 the results were ssDAF-12 act 1, hgDAF-12 ag -4, hcDAF-12 act 1, DAX1 inh 14*, SMARCA2 activ 0, DAX1 conf 17* and SF1 mutant ctr -6.
For O=C(Nc1c(C(=O)N2CCC(N3CCCCC3)CC2)oc2ccccc12)c1ccc(F)cc1 the results were ssDAF-12 act -1, hgDAF-12 ag 0, hcDAF-12 act -2, DAX1 inh 8.1*, SMARCA2 activ -1, DAX1 conf 7.6* and SF1 mutant ctr 3.
Screening Cc1ccc(C(=O)Nc2ccc3c(c2)CCC3)cc1 returned ssDAF-12 act 0, hgDAF-12 ag 6, hcDAF-12 act 5, DAX1 inh 4.6*, SMARCA2 activ 2, DAX1 conf 6.0* and SF1 mutant ctr 4.2*.
`c1ccc(OCCSc2nnnn2C2CCCCC2)cc1` gave ssDAF-12 act 0, hgDAF-12 ag 13*, hcDAF-12 act 5, DAX1 inh 4.5*, SMARCA2 activ 7, DAX1 conf 11* and SF1 mutant ctr 8.3*.
Cc1cc(C(=O)COC(=O)Cc2c(F)cccc2Cl)c(C)n1C was read as ssDAF-12 act 0, hgDAF-12 ag 10, hcDAF-12 act 5, DAX1 inh 5.0*, SMARCA2 activ 5, DAX1 conf 5.8* and SF1 mutant ctr 3.2*.
O=Cc1nccc2ccccc12 was read as ssDAF-12 act 0, hgDAF-12 ag 0, hcDAF-12 act 1, DAX1 inh 2 and SMARCA2 activ -3.
Screening C/C(C=Nn1c(-c2ccc(F)cc2)n[nH]c1=S)=C/c1ccco1 returned ssDAF-12 act 0, hgDAF-12 ag -3, hcDAF-12 act 1, DAX1 inh 0 and SMARCA2 activ 3.
O=C(CCCOc1ccc(Cl)cc1Cl)N1CCN(c2ccccn2)CC1 was read as ssDAF-12 act -1, hgDAF-12 ag 1, hcDAF-12 act -1, DAX1 inh -1 and SMARCA2 activ -2.
For COc1ccc(CNC(=O)CSc2nc3c([nH]2)c(=O)n(C)c(=O)n3C)cc1 the results were ssDAF-12 act -2, hgDAF-12 ag -2, hcDAF-12 act -2, DAX1 inh 0 and SMARCA2 activ -6.
`CCCCSc1nsc(NC(C)=O)n1` gave ssDAF-12 act -1, hgDAF-12 ag 9, hcDAF-12 act 4, DAX1 inh 2 and SMARCA2 activ 3.
`CC1CCCCN1C(=O)c1cc(-c2ccc(Cl)c(Cl)c2)on1` (stereo unspecified) gave ssDAF-12 act -1, hgDAF-12 ag 7, hcDAF-12 act -1, DAX1 inh 0 and SMARCA2 activ 2.
CC(C)CNC(=O)OCc1cn(Cc2ccc(Cl)cc2)nn1 was read as ssDAF-12 act -1, hgDAF-12 ag -1, hcDAF-12 act -1, DAX1 inh -1 and SMARCA2 activ -2.
`O=C(c1ccc2c(Cl)c3c(nc2c1)CCCC3)N1CCC(N2CCCCC2)CC1` gave ssDAF-12 act -1, hgDAF-12 ag 9, hcDAF-12 act -1, DAX1 inh 9.0*, SMARCA2 activ 1, DAX1 conf 7.0* and SF1 mutant ctr 6.1*.
